Common to all, as to assay: qHTS profiling for inhibitors of Plasmodium falciparum proliferation (AID 504749); also: nearly all actives have a fitted effect of over 60% in size
What all share (details): P. falciparum in erythrocytes, SYBR Green DNA, 72 h; series mostly up to 28.7 µM
Background: Quantitative high-throughput screening tests each substance at several concentrations.

For assay [1], the system named is P93_24. Put shortly:
(§1)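 Readout was DNA-dye fluorescence from lysed cultures, ex 485/em 535 nm. Parasitized red cells had grown 72 h with compound; data scaled between 0.29 uM artemisinin and DMSO wells and corrected using vehicle-only plates.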

Assay [2] concerns JCK. Put shortly:
as §1

Assay [3] has as its system PC26. Put shortly:
as §1

In assay [4] the test system is SC27B. The gist of the method:
as §1

Assay [5] has as its system N140. Put shortly:
as §1

Assay [6] concerns P94_40. Put shortly:
as §1

Assay [7] deals with PAD. Put shortly:
as §1

Assay [8] deals with PC15. The gist of the method:
as §1

Assay [9] has as its system TAB109. Put shortly: as §1
Assay [10] deals with PC49. The gist of the method: as §1

This passage reports Potency results from PubChem BioAssay (NCATS).

Inconclusive results are not listed. The source made the active and inactive calls. Calls follow the shape of the dose curve; as a rule, active = well fitted inhibition curve with a large enough effect; inconclusive = small, poorly fitted or top-dose-only effect; inactive = flat fitted curve, though single readings scatter. Numbered stars: 1 amine (or outer) side, 2 acyl side, 3 side chain; on linkers, the order of the positions; unused ones are H or OH. Bridge positions count the residues as written; N and C are the ends. Square brackets hold non-standard residues; d marks the D form. Peptide text beside a SMILES is read from it. I, II: the chains in the order shown. Actinocin(9to1) = Cc1c2oc3c(C)ccc(C(=O)[*:1])c3nc-2c(C(=O)[*:2])c(N)c1=O; NMeV = CN[C@H](C(=O)O)C(C)C; Sar = CNCC(=O)O
Potency is read from the fitted curve at half-maximal effect.

In the case of `CCN(CC)CCOc1ccc(C(O)(Cc2ccc(Cl)cc2)c2ccc(C)cc2)cc1` (stereo unspecified), the Potency in assay [1] is 8.91 µM (active).
With `Clc1ccc2c(c1)CCc1cccnc1C2=C1CCNCC1`, the Potency result in assay [2] and in [4] was “inactive” throughout. Also, the Potency in assay [3] is 13.5 µM (active).
As to `Cc1c2oc3c(C)ccc(C(=O)N[C@@H]4C(=O)N[C@H](C(C)C)C(=O)N5CCC[C@H]5C(=O)N(C)CC(=O)N(C)[C@@H](C(C)C)C(=O)O[C@@H]4C)c3nc-2c(C(=O)N[C@@H]2C(=O)N[C@H](C(C)C)C(=O)N3CCC[C@H]3C(=O)N(C)CC(=O)N(C)[C@@H](C(C)C)C(=O)O[C@@H]2C)c(N)c1=O` (I: T[dV]P[Sar][NMeV] / II: T[dV]P[Sar][NMeV]; ester I:1-I:C, II:1-II:C; linker I:N-II:N via Actinocin(9to1)), the Potency was 0.0035 µM (active) in [5]; 0.005 µM (active) in assay [1]; 0.0045 µM (active) in assay [6]; 0.005 µM (active) in assay [7]; 0.0112 µM (active) in assay [8]; 0.0054 µM (active) in [3]. The Potency is 0.0063 µM (active) in assay [4] and 0.004 µM (active) in assay [9].
With `CC(=O)Oc1ccc(C(c2ccc(OC(C)=O)cc2)c2ccccn2)cc1`, the Potency result in [5], in assay [1], in assay [6], in [7], in assay [8] and in assay [3] was “inactive” in each case. The Potency result in assay [4] and in [9] was “inactive” throughout. For the same molecule, the Potency in [10] is 7.08 µM (active).
Consider `CC1=C(C(=O)OC(C)C)C(c2cccc([N+](=O)[O-])c2)C(C(=O)OC2CN(C(c3ccccc3)c3ccccc3)C2)=C(N)N1` (stereo unspecified), for which the Potency was 7.94 µM (active) in assay [5]; 6.31 µM (active) in assay [1]; 8.91 µM (active) in [6]; 10 µM (active) in assay [7]; 4.47 µM (active) in assay [8]; 7.57 µM (active) in [3]. Besides, the Potency in assay [4] is 10 µM (active); in assay [9], 6.31 µM (active).
On to `COc1ccc(CN2CCN(C(c3ccc(F)cc3)c3ccc(F)cc3)CC2)c(OC)c1OC`, for which the Potency in assay [5] was 8.91 µM (active); in [1] it was 7.94 µM (active); in assay [6] it was 7.08 µM (active); in assay [7] it was 8.91 µM (active); in assay [3] it was 12 µM (active); in assay [4], 10 µM (active). For the same molecule, the Potency in [9] is 11.2 µM (active).
With `NC(CS)C(=O)O` (stereo unspecified), the Potency in [5] is 11.2 µM (active); in [1], 10 µM (active); in assay [6], 12.6 µM (active); in assay [9], 10 µM (active).
For `COc1cc(-c2ccc(=O)[nH]n2)ccc1OC(F)F`, the Potency in assay [5] is 0.224 µM (active); in [1], 0.0112 µM (active); in assay [6], 0.112 µM (active); in assay [9] it was 0.0447 µM (active). The Potency entry in assay [7], in [8] and in [4] was “inactive” each time.
`O=c1c(-c2ccccc2)c1-c1ccccc1`: the Potency in [5] is 11.2 µM (active); in assay [3] it was 12 µM (active); in [4] it was 11.2 µM (active).
Consider `CCCOC(C(=O)OC1CCN(C)CC1)(c1ccccc1)c1ccccc1`, for which the Potency result in assay [7] and in [10] was “inactive” in each case.
As for `CC(C)N=C(N)/N=C(\N)Nc1ccc(Cl)cc1`, the Potency in assay [8] is 0.708 µM (active); in [3], 1.61 µM (active).
In the case of `CN1CCN(C(c2ccccc2)c2ccccc2)CC1`, the Potency result in assay [2], in assay [7], in [8], in [10], in [4] and in [9] was “inactive” in each case.
On to `CN1CCN(CCCN2c3ccccc3Sc3ccc(S(=O)(=O)N(C)C)cc32)CC1`, for which the Potency in [1] was 3.16 µM (active); in assay [6] it was 3.16 µM (active); in assay [7], 3.98 µM (active).
As to `COC(=O)[C@H]1[C@H]2C[C@H]3c4[nH]c5ccccc5c4CCN3C[C@H]2CC[C@@H]1O`, the Potency entry in assay [3] is “inactive”.
Regarding `CO/N=C1\CN(c2nc3c(cc2F)c(=O)c(C(=O)O)cn3C2CC2)CC1CN` (stereo unspecified), the Potency was 8.91 µM (active) in assay [1] and 5.01 µM (active) in [9]. In addition, in assay [10], the Potency entry is “inactive”.
For `CCCCCCCCCCCCCCCC[N+](C)(C)CC`, the Potency is 4.47 µM (active) in assay [5]; 5.62 µM (active) in assay [1]; 3.98 µM (active) in assay [6]; 8.91 µM (active) in assay [7]; 8.91 µM (active) in [8]; 5.36 µM (active) in assay [3]. The Potency in assay [4] is 5.62 µM (active); in assay [9], 4.47 µM (active).
Turning to `c1ccc(-c2ccc(C(c3ccccc3)n3ccnc3)cc2)cc1` (stereo unspecified), the Potency in assay [5] is 7.08 µM (active); in [1], 3.16 µM (active); in assay [6], 11.2 µM (active); in assay [7], 7.94 µM (active); in assay [8] it was 11.2 µM (active); in assay [3], 12 µM (active). Besides, the Potency in assay [4] was 6.31 µM (active); in [9], 8.91 µM (active).
For the molecule `O=C1OCCN1/N=C/c1ccc([N+](=O)[O-])o1`, the values for the Potency in assay [1] and in assay [9] were 11.2 µM (active) and 7.94 µM (active), respectively. In addition, the Potency entry in [8] was “inactive”.
